The panel holds about 83,000 compounds, 20% with a hit somewhere; the sample as a whole holds those more often.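 Compound tested at a single concentration for 48 hours in 96-well plates; a percent growth value below 10 was scored as active.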 The source made the active and inactive calls.
What follows are compounds tested on SN12C renal (assay: NCI-60 one-dose screen, 48 h (100 = growth as untreated, 0 = no growth, -100 = all killed)). Conditions: 10 µM unless noted.
With C=C(C=O)[C@@H]1CC[C@]2(C)[C@H](CC=C3[C@H]4[C@@H](C)[C@H](C)CC[C@]4(C(=O)OC)CC[C@]32C)[C@@]1(C)CCC#N the growth was 12.9% (inactive). With COc1ccc([C@@H]2c3[nH]c4ccccc4c3C[C@H]3C(=O)N(C4CCN(CC5CCCCC5)CC4)CC(=O)N23)c(OC)c1 the growth was 81.6% (inactive). With c1ccc(C(c2nc3ncncc3[nH]2)N2CSc3nc4ncncc4n3C2)cc1 (stereo not drawn) the growth was 87.5% (inactive). In the case of Cc1occc1-c1nc2s/c(=C/c3ccc(-c4cc(C(F)(F)F)ccc4Cl)o3)c(=O)n2n1, the growth is reported as 98.4% (inactive). With CNCc1cccc2c1OCCCCCCC(C)(O)CC(C)(C)S(=O)(=O)c1ccc(cc1)-c1cnc(N)c(n1)C(=O)N2 (stereo not drawn) the growth was 16.6% (inactive). In the case of CS(=O)(=O)c1ncc(-c2ccccc2)cn1, the growth is reported as 96.4% (inactive). In the case of CCOC(=O)c1c(N)c(C#N)cn1-c1cc(OC)c(OC)c(OC)c1, the growth is reported as 101% (inactive). With CCCCCc1ccc(S(=O)(=O)Nc2cc(-c3csc(NC(=O)CN4CCN(C)CC4)n3)ccc2OC)cc1 the growth was 11.8% (inactive). In the case of Cc1nc2ncc(-c3ccc4ncnc(NCc5ccccc5)c4c3)cc2[nH]1, the growth is reported as 32.3% (inactive). In the case of C=C(C=O)[C@@H]1CC[C@]2(COC(C)=O)CC[C@]3(C)C(CC[C@@H]4[C@@]5(C)CC[C@H](OC(C)=O)C(C)(C)[C@@H]5CC[C@]43C)[C@@H]12 (stereo partly drawn), the growth is reported as 1.13% (active). With Cc1ccc(S(=O)(=O)N(CC[C@@H]2C[C@H]2c2cc3ccccc3o2)S(=O)(=O)c2ccc(C)cc2)cc1 the growth was 94.6% (inactive). In the case of COC(=O)c1ccc(NC2=C/C(=N/S(=O)(=O)c3ccc(C(=O)O)cc3)c3ccccc3C2=O)cc1, the growth is reported as -71.3% (active). In the case of O=C(CCn1c[n+](CC(=O)c2ccc(F)cc2)c2ccccc21)Nc1cccc2cccnc12, the growth is reported as 94% (inactive). With CC1(C)CC[C@]2(C(=O)O)CC[C@]3(C)C(=CC[C@@H]4[C@@]5(C)CC/C(=N\OCCC#N)C(C)(C)[C@@H]5CC[C@]43C)[C@@H]2C1 the growth was 86.7% (inactive). In the case of COc1ccc([C@@H]2[C@@H](O)C(=O)N2c2cc(OC)c(OC)c(OC)c2)cc1F, the growth is reported as 28.7% (inactive). For CCOC(=O)c1c(Nc2ccccc2)nn2c(-c3ccccc3)ccnc12, the growth was 90.5% (inactive). In the case of Cc1cc(C)c2sc(=O)n(Cc3nnc(SCCC(=O)O)o3)c2n1, the growth is reported as 97.8% (inactive). In the case of C=CCn1c(SCC(=O)Nc2ccc(C(=O)/C=C/c3cccc([N+](=O)[O-])c3)cc2)nnc1-c1c[nH]c2ccccc12, the growth is reported as 85.2% (inactive). For Cc1ccc(NC(=O)N[C@@H](Cc2cc(F)cc(F)c2)C(=O)NC2C(=O)N3C[C@H](O)C[C@H]3C(=O)N3CCCC[C@H]3C(=O)N[C@@H](CO)C(=O)N3C[C@H](C)C[C@H]3C(=O)O[C@H]2C)c(F)c1 (stereo partly drawn), the growth was 22% (inactive). In the case of C#C[C@]1(O)CC[C@H]2[C@@H]3CC=C4c5sc(-c6ccc7c(c6)OCO7)nc5CC[C@]4(C)[C@H]3CC[C@@]21C, the growth is reported as 22.3% (inactive). For CCCCCc1ccc(S(=O)(=O)Nc2cccc(-c3csc(NC(=O)CN4CCN(C)CC4)n3)c2)cc1, the growth was 90.6% (inactive). CCCn1cnc2c(c1=N)C(c1ccc(F)cc1)c1sc3c(CC)cccc3c1O2 (stereo not drawn) was tested, and the growth was 20.6% (inactive). For O=C(NCCn1ccnc1)c1ccc(-c2nc3ccc4[nH]ncc4c3c3c2CCCC3)cc1, the growth was 81.6% (inactive). With COc1cccc(O)c1/C=C(/C)c1ccc2c(OC)cccc2[o+]1 the growth was 99.5% (inactive). With NS(=O)(=O)c1ccc(-n2cc(CN3CCCCC3)nn2)cc1 the growth was 100% (inactive). For O=S(=O)(NCCNc1nccc(-n2cnc3ccccc32)n1)c1ccc(Cl)cc1, the growth was 96.6% (inactive). In the case of COC(=O)C1(C)CCC[C@]2(C)[C@H]3C[C@H]4C(C(C)C)=C[C@]3(CC[C@@H]12)[C@H]1[C@@H]4[C@@H](OC(=O)c2ccco2)CC[C@@H]1OC(=O)c1ccco1 (stereo partly drawn), the growth is reported as 101% (inactive). CCCn1cnc2c(c1=N)C(c1ccc(OC)cc1)c1sc3c(C)cccc3c1O2 (stereo not drawn) was tested, and the growth was 19% (inactive). For COc1cc(-c2nn(C(C)(C)C)cc2-c2ccnc(NCCCNS(=O)(=O)c3cccc(F)c3)n2)ccc1Cl, the growth was 58.6% (inactive). CC1(C)CC[C@]2(CN)CC[C@]3(C)C(=CC[C@@H]4[C@@]5(C)CCCNC(C)(C)[C@@H]5CC[C@]43C)[C@H]2C1 was tested, and the growth was 99.5% (inactive). NC(=O)c1cccc(C#CCNC[C@H]2C[C@@H](n3ccc4c(Cl)ncnc43)[C@H](O)[C@@H]2O)c1 was tested, and the growth was 99.5% (inactive). With NC(N)=Nc1ccc(Oc2cccc(Nc3cccc(C(F)(F)F)c3)c2)cn1 the growth was -13.7% (active). O=C(CSc1nc2ccccc2c(=O)n1-c1ccccc1)Nc1cccc(C(=O)/C=C/c2ccccc2)c1 was tested, and the growth was 98.4% (inactive). With COc1ccc(/C(N)=N/C(N)=N/c2nc3ccccc3s2)cc1 the growth was 79% (inactive). For Cc1cccc(/C=C/C(=O)Nc2ncc(Cc3cccc(C)c3)s2)c1, the growth was 38.5% (inactive). In the case of COc1c(N2CC3CCCNC3C2)c(F)cc2c(=O)c(C(=O)N/N=C/c3ccc(Br)cc3)cn(C3CC3)c12 (stereo not drawn), the growth is reported as 78.8% (inactive). In the case of O=C(c1ccc(O)cc1)[C@@H]1CN[C@@]2(C(=O)Nc3ccccc32)[C@H]1c1ccc(F)cc1, the growth is reported as 98.6% (inactive). With Nc1nc(Nc2ccccc2SSc2ccccc2Nc2nc(N)nc(-c3ccc4ccccc4c3)n2)nc(-c2ccc3ccccc3c2)n1 the growth was 70% (inactive).
